Experimental data published in PubChem BioAssay.
Activity calls are given as the source filed them.

These compounds were tested against Luciferin 4-monooxygenase (Photinus pyralis) (UniProt P08659) (assay: firefly luciferase enzyme inhibitors, primary screen, biochemical, luminescence, purified enzyme, 2006 set (AID 1141;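 also: cell-free assay with purified firefly luciferase at 100 ng per well in PBS; test concentration not given here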)). Conditions: SteadyGlo luminescence, 30 min, higher = more signal, called active from +8 up or from −8 down.
Sequence of Luciferin 4-monooxygenase (Photinus pyralis) (P08659 whole entry, looked up): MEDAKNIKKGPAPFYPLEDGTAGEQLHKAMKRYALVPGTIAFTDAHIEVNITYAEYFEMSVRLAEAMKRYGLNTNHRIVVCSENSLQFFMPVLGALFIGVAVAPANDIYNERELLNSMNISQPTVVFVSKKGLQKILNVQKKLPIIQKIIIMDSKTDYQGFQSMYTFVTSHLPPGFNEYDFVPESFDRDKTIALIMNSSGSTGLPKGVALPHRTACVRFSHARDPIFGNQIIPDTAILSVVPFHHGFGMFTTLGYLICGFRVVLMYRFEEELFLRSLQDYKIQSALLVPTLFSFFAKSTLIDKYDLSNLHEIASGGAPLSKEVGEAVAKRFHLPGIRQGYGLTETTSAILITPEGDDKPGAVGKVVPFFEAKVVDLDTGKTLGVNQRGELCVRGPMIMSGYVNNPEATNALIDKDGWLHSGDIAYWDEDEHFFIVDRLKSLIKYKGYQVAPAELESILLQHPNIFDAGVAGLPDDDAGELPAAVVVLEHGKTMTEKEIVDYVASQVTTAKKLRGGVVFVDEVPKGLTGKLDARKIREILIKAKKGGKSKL
With `CCCCCC1=C2CNC(CC(C)C)(C(=O)OC)C=C2C(C)C1=O` (centres undefined) the z-score was -0.0622 (inactive). For `O=C1C=C(c2ccccc2)C(=O)C2=C1CC([C@H]1Oc3ccccc3S(=O)(=O)N3CCC[C@@H]13)=CC2`, the z-score was -1.49 (inactive). In the case of `COCCOC(=O)N1C(=O)[C@@]2(c3cc(C#CCC(C(=O)OC)C(=O)OC)ccc31)[C@H](C(=O)Nc1nc3ccccc3s1)[C@H]1C(=O)O[C@H](c3ccccc3)[C@H](c3ccccc3)N1[C@@H]2c1ccc(O)cc1`, the z-score is reported as 0.258 (inactive). For `C=CCC(OC(C)=O)[C@@H]1[C@@H](N(Cc2ccc(-c3cccc(C(F)(F)F)c3)o2)C(=O)c2ccc(-c3ccccc3)cc2)c2cc(OCCCO)ccc2N1C(=O)c1ccc2ccccc2c1` (some centres undefined), the z-score was 0.85 (inactive). In the case of `Cc1ccc(S[C@]2(C(=O)NCCCN(C)C)CC(=O)N(Cc3ccccc3C(F)(F)F)[C@@H]2c2ccc(CO)cc2I)cc1`, the z-score is reported as -0.514 (inactive). `CN(C)CCCC[C@@H]1NC(=O)[C@H]2C[C@@H](C(=O)O)[C@@H](c3ccc(O)cc3)N2C1=O` was tested, and the z-score was -0.367 (inactive). For `COCCOC(=O)N1C(=O)[C@@]2(c3cc(C#CCCO)ccc31)[C@H](c1ccc(OCCO)cc1)N1[C@H](c3ccccc3)[C@H](c3ccccc3)OC(=O)[C@H]1[C@@H]2C(=O)N1CCCCCCC1`, the z-score was -0.247 (inactive). With `CCN(CC)c1ccc(N2CC=CC34O[C@@H]5C=CCCOC(=O)C5[C@H]3C(=O)N(C(C)CO)[C@@H]4C2=O)cc1` (some centres undefined) the z-score was -0.421 (inactive). In the case of `CC(C)=CCCC(C)=CC(O)C1C=CC2C(=O)NC(=O)C2N1Nc1ccc(Cl)cc1Cl` (centres undefined), the z-score is reported as -0.889 (inactive). In the case of `COC(=O)[C@@]1(Cc2ccc(F)cc2)[C@H]2c3cc(C(=O)N(C)C)n(CCc4ccc(O)c(O)c4)c3C[C@H]2CN1C(=O)c1ccccc1`, the z-score is reported as 0.569 (inactive). With `N#Cc1ccc(-c2cccc(=O)o2)cc1` the z-score was 1.68 (inactive). In the case of `COC(=O)[C@@]1(Cc2ccccc2)[C@H]2c3cc(C(=O)N(C)C)n(CCO)c3C[C@H]2CN1C(=O)c1ccccc1`, the z-score is reported as 2.11 (inactive). For `C=CCOC(=O)[C@H]1[C@@H]2C(=O)O[C@@H](c3ccccc3)[C@@H](c3ccccc3)N2[C@@H](c2ccc(OCCOC(=O)[C@@H]3C[C@@H]4C(=O)N[C@@H](CCCC[N+](C)(C)C)C(=O)N4[C@@H]3c3ccc(O)cc3)cc2)[C@]12C(=O)Nc1ccc(I)cc12`, the z-score was -2.99 (inactive).

These compounds were tested on Wnt5a (protein binding on small-molecule microarray) (assay: Wnt5a binders on small-molecule microarray, primary screen, biophysical, 635/667 nm fluorescence (AID 1142;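 also: fluorescence read at 667 nm with signal to noise per printed feature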)). Conditions: 635 nm fluorescence, higher = more signal.
In the case of `CCOC(=O)C[C@H]1[C@H](OC(=O)Cc2ccc3c(c2)OCO3)[C@@H](NC(=O)Cc2ccc(OC)cc2)c2cc(OCCCO)ccc2N1C(=O)Cc1ccc(OC)cc1`, the composite z-score is reported as -0.31. In the case of `COC(=O)[C@@]1(Cc2ccccc2)[C@H]2c3cc(C(=O)N4CCCC4)n(Cc4ccc(OC)c(OC)c4)c3C[C@H]2CN1C(=O)c1ccccc1`, the composite z-score is reported as 0.56. Work on `[N-]=[N+]=Nc1ccccc1C[C@]1(C(=O)N2CCOCC2)N=C(c2ccc(OCCCO)cc2)O[C@H]1c1ccccc1N=[N+]=[N-]` yielded a composite z-score of 0.936. In the case of `CC(C)(C)N1CC=CC23O[C@@H]4/C=C\CCCOC(=O)C4[C@H]2C(=O)N(CCCO)[C@@H]3C1=O` (some centres undefined), the composite z-score is reported as -0.285. In the case of `COc1ccc(CCNC(=O)[C@@H]2c3ccccc3C(=O)N(Cc3ccccc3OC)[C@H]2c2ccc(CO)cc2)cc1`, the composite z-score is reported as 0.321. `NC(=O)NCC#Cc1ccc2c(c1)[C@]1(C(=O)N2)[C@H](c2ccc(OCCO)cc2)N2[C@H](c3ccccc3)[C@H](c3ccccc3)OC(=O)[C@H]2[C@@H]1C(=O)O` showed a composite z-score of -0.129. Compound `COc1ccc(C(=O)Nc2ccc3c(c2)[C@@]2(O[C@H](CCO)[C@@H]([Si](C)(C)c4ccc(OC)cc4)[C@@H]2C)C(=O)N3Cc2ccccc2)cc1` has a composite z-score of 0.0753. `COC(=O)C1=CC(CCCO)=CC(c2cccs2)N(Cc2cc3c(cc2Br)OCO3)C=C1C(=O)OC` (centres undefined) gave a composite z-score of 0.46. With `O=C1O[C@H](c2ccccc2)[C@H](c2ccccc2)N2[C@H]1[C@@H](C(=O)O)[C@]1(C(=O)Nc3ccc(C#CCCO)cc31)[C@H]2c1ccc(OCCO)cc1` the composite z-score was 0.48. `CCOC(=O)C[C@H]1[C@H](OC(=O)Cc2ccc3c(c2)OCO3)[C@@H](NC(=O)c2ccc3ccccc3n2)c2cc(OCCCO)ccc2N1C(=O)Cc1ccc(OC)cc1` was tested, and the composite z-score was 0.0586. In the case of `O=C(NC1CC1)[C@@H]1c2ccccc2C(=O)N(Cc2cc(C(F)(F)F)cc(C(F)(F)F)c2)[C@H]1c1ccc(CO)cc1`, the composite z-score is reported as -0.0738. `C=C(/C(=C/C[C@@H](OC(C)=O)c1cccc(OCCO)c1)c1cnc2ccccc2c1)C(C)C` gave a composite z-score of 1. `O=C1C2C=CC(C(O)c3cccs3)N(Nc3ccc([N+](=O)[O-])cc3)C2C(=O)N1c1ccccc1` (centres undefined) showed a composite z-score of 0.0001. With `C[N+](C)(C)CCCC[C@@H]1NC(=O)[C@H]2C[C@@H](C(=O)NCCCCCNC(=O)CS)[C@@H](c3cccc(OCCO)c3)N2C1=O` the composite z-score was 0.0448. In the case of `COCCOC(=O)N1C(=O)[C@@]2(c3cc(C#CCC(C(=O)OC)C(=O)OC)ccc31)[C@H](c1ccc(O)cc1)N1[C@H](c3ccccc3)[C@H](c3ccccc3)OC(=O)[C@H]1[C@@H]2C(=O)Nc1nc2ccccc2s1`, the composite z-score is reported as 0.553. For `COC(=O)[C@@]1(Cc2ccc(OC)cc2)[C@H]2c3cc(C(=O)N4CCCC4)n(Cc4c(CO)[nH]cc(C)c4=O)c3C[C@H]2CN1C(=O)c1ccccc1`, the composite z-score was 0.702. In the case of `O=C1C[C@]2(c3ccc([N+](=O)[O-])cc3)C(=O)N(C3CC3)c3cc(CO)ccc3[C@H]2N1C1CCCCC1`, the composite z-score is reported as -0.0069. With `C=C(COC)/C(=C/C[C@@H](OC(C)=O)c1ccccc1OCCO)c1cnc2ccccc2c1` the composite z-score was 0.3. `COCCOC(=O)N1C(=O)[C@@]2(c3cc(C#CC4(O)CCCCCC4)ccc31)[C@H](c1ccc(O)cc1)N1[C@H](c3ccccc3)[C@H](c3ccccc3)OC(=O)[C@H]1[C@@H]2C(=O)N1CCCCCCC1` was tested, and the composite z-score was 0.357. `C=CCOC(=O)[C@@H]1[C@H]2C(=O)O[C@H](c3ccccc3)[C@H](c3ccccc3)N2[C@H](c2ccc(OCCOC(=O)[C@H]3C[C@H]4C(=O)N[C@@H](CCCCN(C)C)C(=O)N4[C@H]3c3ccc(O)cc3)cc2)[C@@]12C(=O)Nc1ccc(I)cc12` gave a composite z-score of 0.374. `COC(=O)C[C@H]1O[C@@]2(C[C@@H]1[Si](C)(C)C)C(=O)N(C)c1ccccc12` gave a composite z-score of 0.0074. `C=CCC(OC(C)=O)[C@@H]1[C@@H](N(Cc2cc3ccccc3o2)C(=O)c2cccc3ccccc23)c2cc(OCCCO)ccc2N1C(=O)c1ccc2ccccc2n1` (some centres undefined) was tested, and the composite z-score was 0.0394. Compound `COC(=O)[C@@]1(Cc2ccc(OC)cc2)[C@H]2c3cc(C(=O)N4CCCC4)n(CCn4cc([N+](=O)[O-])nc4C)c3C[C@H]2CN1C(=O)c1ccccc1` has a composite z-score of 1.94. Compound `CCCCCC1=C2CNC(CC(C)C)(C(=O)OC)C=C2C(C)C1=O` (centres undefined) has a composite z-score of -0.025. `O=C1C=C(c2ccccc2)C(=O)C2=C1CC([C@H]1Oc3ccccc3S(=O)(=O)N3CCC[C@@H]13)=CC2` gave a composite z-score of -0.0842. For `COCCOC(=O)N1C(=O)[C@@]2(c3cc(C#CCC(C(=O)OC)C(=O)OC)ccc31)[C@H](C(=O)Nc1nc3ccccc3s1)[C@H]1C(=O)O[C@H](c3ccccc3)[C@H](c3ccccc3)N1[C@@H]2c1ccc(O)cc1`, the composite z-score was 0.624. In the case of `C=CCC(OC(C)=O)[C@@H]1[C@@H](N(Cc2ccc(-c3cccc(C(F)(F)F)c3)o2)C(=O)c2ccc(-c3ccccc3)cc2)c2cc(OCCCO)ccc2N1C(=O)c1ccc2ccccc2c1` (some centres undefined), the composite z-score is reported as -0.0266. For `Cc1ccc(S[C@]2(C(=O)NCCCN(C)C)CC(=O)N(Cc3ccccc3C(F)(F)F)[C@@H]2c2ccc(CO)cc2I)cc1`, the composite z-score was -0.379. `CN(C)CCCC[C@@H]1NC(=O)[C@H]2C[C@@H](C(=O)O)[C@@H](c3ccc(O)cc3)N2C1=O` showed a composite z-score of 0.938. For `COCCOC(=O)N1C(=O)[C@@]2(c3cc(C#CCCO)ccc31)[C@H](c1ccc(OCCO)cc1)N1[C@H](c3ccccc3)[C@H](c3ccccc3)OC(=O)[C@H]1[C@@H]2C(=O)N1CCCCCCC1`, the composite z-score was 0.827. `CCN(CC)c1ccc(N2CC=CC34O[C@@H]5C=CCCOC(=O)C5[C@H]3C(=O)N(C(C)CO)[C@@H]4C2=O)cc1` (some centres undefined) gave a composite z-score of -0.188. `CC(C)=CCCC(C)=CC(O)C1C=CC2C(=O)NC(=O)C2N1Nc1ccc(Cl)cc1Cl` (centres undefined) showed a composite z-score of 0.623. For `COC(=O)[C@@]1(Cc2ccc(F)cc2)[C@H]2c3cc(C(=O)N(C)C)n(CCc4ccc(O)c(O)c4)c3C[C@H]2CN1C(=O)c1ccccc1`, the composite z-score was 0.643. In the case of `N#Cc1ccc(-c2cccc(=O)o2)cc1`, the composite z-score is reported as 0.0017. With `COC(=O)[C@@]1(Cc2ccccc2)[C@H]2c3cc(C(=O)N(C)C)n(CCO)c3C[C@H]2CN1C(=O)c1ccccc1` the composite z-score was 0.518. `C=CCOC(=O)[C@H]1[C@@H]2C(=O)O[C@@H](c3ccccc3)[C@@H](c3ccccc3)N2[C@@H](c2ccc(OCCOC(=O)[C@@H]3C[C@@H]4C(=O)N[C@@H](CCCC[N+](C)(C)C)C(=O)N4[C@@H]3c3ccc(O)cc3)cc2)[C@]12C(=O)Nc1ccc(I)cc12` gave a composite z-score of 1.02.
